Data as given in PubChem BioAssay AID624297 (National Center for Advancing Translational Sciences (NCATS), 2012).
Screen size: about 340,000 compounds; about 6,200 (1.8%) were called active. Inconclusive results (about 10%) are left out. This excerpt belongs to a sample that is enriched for actives. A number with no mark means an inactive call. The call rests on the fitted dose curve; in most records, active means well fitted activation curve with a large enough effect; inconclusive means small, poorly fitted or top-dose-only effect; inactive means no such curve, though single readings can be large or run the other way.

experiment: A quantitative high throughput screen for small molecules that induce DNA re-replication in SW480 colon adenocarcinoma cells.; further: nearly all actives have a fitted effect of over 55% in size; on re-replication activation: % of control where 0% means no effect; settings: Hoechst DNA content imaging, 48 h; series mostly up to 46.1 µM; re-replication activation: at the top concentration
Outline: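 Image-based DNA-content assay: after two days of treatment, nuclei were labelled with the DNA dye Hoechst and imaged, and hits were compounds raising the count of nuclei showing high fluorescence intensity.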
Potency means the concentration at half of the fitted maximal effect.

SMILES	re-replication activation	Potency
Cc1c(NS(=O)(=O)c2cccc(C(=O)Nc3ccc(SC(F)F)cc3)c2)c(=O)n(-c2ccccc2)n1C	4.95%	–
O=C(N[C@H]1C/C=C\C(c2ccc(F)cc2)N(Cc2ccccc2)C(=O)C1)OCC1c2ccccc2-c2ccccc21 (stereo not given in full)	5.83%	–
O=C(NCC(c1cccs1)N1CCOCC1)c1cc(-c2ccccn2)nc2ccccc12 (stereo not given)	1.98%	–
C=CC[C@H](CC(=O)N(CCO)Cc1ccccc1)C(=O)N[C@@H](COC(=O)[C@@H](CC=C)Cc1ccc(F)cc1)Cc1ccccc1	19.7%	–
Cc1cccc(NC(=O)c2ccc(S(=O)(=O)N(C)c3ccccc3)cc2)n1	2.72%	–
CCN(CC)CCCC(C)n1c2nc(=O)[nH]c(=O)c-2nc2cc(Cl)ccc21 (stereo not given)	–	11.6 µM (active)
Oc1ccc(Cl)c2c1CCC2	0.638%	–
O=C1/C(=C\c2ccc([N+](=O)[O-])cc2)CS(=O)(=O)C/C1=C/c1ccc([N+](=O)[O-])cc1	–	4.11 µM (active)
Cc1noc(C)c1NC(=O)Nc1cccc2c1O[C@H](CN(C)C(=O)Nc1ccccc1)[C@@H](C)CN([C@H](C)CO)C2=O	-3.39%	–
C[C@@H](NC(=O)OC(C)(C)C)c1nnc(S(=O)(=O)Cc2ccccc2)o1	–	13 µM (active)
COc1ccc(C(CNC(=O)COc2ccc([N+](=O)[O-])cc2)N2CCCCC2)cc1 (stereo not given)	4.17%	–
O=C(NCc1ccc2c(c1)OCO2)c1cc([N+](=O)[O-])ccc1N1CCOCC1	–	7.31 µM (active)
COc1cccc(CC(=NO)c2cccc(OC)c2)c1	2.86%	–
CC(=O)Nc1ccc(NC(=O)COC(=O)C2CCC(C(C)(C)C)CC2)cc1 (stereo not given)	-11.3%	–
CN(Cc1ccc(CNC[C@H]2O[C@@H](n3cnc4c(N)ncnc43)[C@H](O)[C@@H]2O)o1)S(C)(=O)=O	-0.482%	–
COc1ccccc1NC(=O)C1=C(C)Nc2nc3ccccc3n2C1c1cccs1 (stereo not given)	–	4.11 µM (active)
COc1ccc(COC(=O)NC(C(=O)O)c2ccccc2)cc1 (stereo not given)	2.12%	–
NC(=O)C1CCN(C(=O)c2cc(S(=O)(=O)N3CCN(c4ccccc4)CC3)ccc2Cl)CC1	-14.1%	–
CCC(=O)/C(=C(/O)c1ccccc1)c1nc2ccccc2[nH]1	2.37%	–
CC(=NNC(=O)c1ccncc1)c1ccc(Cl)c(Cl)c1	23.1%	–
Cc1ccc(NC(=O)COC(=O)C2CC2)cc1S(=O)(=O)N1CCOCC1	-7.93%	–
Cc1cccc(C(=O)N[C@H](C(=O)NCc2cccs2)C(C)C)c1	-0.917%	–
Cc1cc(C(=O)COc2ccc(Br)cc2F)c(C)n1C1CC1	-11.4%	–
Fc1ccccc1CCNc1nnnn1-c1ccccc1	8.82%	–
CC(=O)Nc1ccc(NC(=O)c2sc3nc4c(c(-c5ccc(C)cc5)c3c2N)CCC4)cc1	–	20.6 µM (active)
NC(=O)c1ccccc1N(Cc1ccccc1)S(=O)(=O)c1ccccc1	0.226%	–
Cc1ccnc(NC(=O)c2ccco2)n1	-1.17%	–

SMILES	re-replication activation	Potency
Cc1ccc(O)c(CNc2nc3ccccc3[nH]2)c1	-9.52%	–
O=C(NCc1cccs1)c1cc(-c2ccccn2)nc2ccc(Br)cc12	5.04%	–
COCCN(CCOC)S(=O)(=O)c1ccc(/C(O)=C(\C#N)c2nc3ccccc3[nH]2)cc1	2.9%	–
O=C(CN1CCN(c2ccccc2O)CC1)NC(=O)NCc1ccccc1	14.8%	–
COc1cccc(NC(=O)COC(=O)c2ccc3ccccc3n2)c1	1.57%	–
Cc1csc(NC(=O)c2ccc(C)s2)n1	15.7%	–
CN1C(=O)c2ccc(NC(=O)C3CCCCC3)cc2C1=O	–	16.4 µM (active)
CCN1CCN(c2cc3nc(C)n(Cc4ccccc4)c(=O)c3cc2NC(=O)c2ccccc2F)CC1	–	8.2 µM (active)
COc1ccc(CCNC(=O)C(Sc2ccccn2)c2ccccc2)cc1OC (stereo not given)	-1.45%	–
COc1ccc(OC)c(NC(=O)COC(=O)Cc2ccsc2)c1	-7.6%	–
Cc1nnc(OCC(=O)NCCC2=CCCCC2)c2ccccc12	–	16.4 µM (active)
COc1ccccc1N1CCN(C(=O)c2ccc(Cl)c(S(=O)(=O)N3CCCC3)c2)CC1	3.04%	–
NC(=S)NN=C1CCCC(C(F)(F)F)C1 (stereo not given)	1.54%	–
C[n+]1cccc(C(=O)O)c1	-9.96%	–
O=[N+]([O-])c1cccc2ncccc12	-2.67%	–
NC(=O)C1(Nc2ccc([N+](=O)[O-])cc2)CCCC1	-5.68%	–
CC1Cc2ccccc2N1S(=O)(=O)c1cccc(C(=O)OCC(=O)N2CCOCC2)c1 (stereo not given)	-2.28%	–
COc1ccc(NC(=O)CN(C)C(=O)c2cccc(S(=O)(=O)N3CCN(c4ccccc4)CC3)c2)cc1	-64.6%	–
CCC(CO)Oc1cc(NCc2ccccc2)c2ncn(C3CCCC3)c2c1 (stereo not given)	5.67%	–
CCOc1ccc(NC(=O)CN(C)C(=O)c2cccc(S(=O)(=O)N3CCCC3)c2)cc1OCC	–	6.51 µM (active)
O=C(NNC(=O)C1CCCC1)c1ccc(F)cc1	-10.5%	–
COc1cc(OC)c2c(-c3cccc(-c4cccc(N)c4)c3)cc(=O)oc2c1	–	3.66 µM (active)
C=CC(COCc1ccccc1)N(CC(=O)OC)S(=O)(=O)c1cc(Br)ccc1OC (stereo not given)	4.23% [at 9.22 µM]	–
COc1ccc(NC(=S)NC2CCS(=O)(=O)C2)cc1 (stereo not given)	-4.58%	–
CCOc1ccccc1NC(=O)CCc1ccc(C)o1	-4.07%	–
Cc1c(C)n(Cc2ccc(Cl)cc2)c2ccc(C(=O)NCCCN3CCOCC3)cc12	–	20.6 µM (active)
O=C(NCCC1CCCCN1S(=O)(=O)c1cccs1)C(=O)Nc1ccc(F)cc1F (stereo not given)	–	11.2 µM (active)

SMILES	re-replication activation	Potency
O=C1NC[C@@H](c2ccccc2)OC(=O)[C@H](Cc2ccc(F)cc2)CC/C=C/C[C@H]1CC(=O)N(CCO)Cc1ccccc1	17.4%	–
O=C(c1ccc(N2CCOCC2)c([N+](=O)[O-])c1)N1CCN(c2ccccc2F)CC1	-0.686%	–
CCCOc1ccc(C(=O)CCC(=O)OC(C)C(=O)Nc2ccc(NC(C)=O)cc2)cc1 (stereo not given)	-6.44%	–
Cc1nnc(Sc2nc3c(c(=O)[nH]c(=O)n3C)n2Cc2ccccc2)s1	-6.16%	–
Cc1cc(C)c(C#N)c(N2CCC(C(N)=O)CC2)n1	-2.1%	–
O=C(O)c1ccc(NC(=O)C2CCCCC2)cc1	-5.52%	–
CC1CCCCC1NC(=O)/C(C#N)=C/C=C/c1ccccc1[N+](=O)[O-] (stereo not given)	–	6.51 µM (active)
COc1ccc(C(=O)OCc2cc(=O)n3ccsc3n2)cc1F	-5.06%	–
COC(=O)c1cc(C)sc1NC(=O)CC1Nc2ccccc2NC1=O (stereo not given)	4.03%	–
O=C(COC(=O)c1cccc(Cl)c1)NC(=O)NCc1ccccc1	-1.83%	–
CC(NC(=O)c1ccccc1)C(=O)OCC(=O)Nc1cccc(S(=O)(=O)N2CCCC2)c1 (stereo not given)	-5.24%	–
CCOc1ccc(/C=C(/C#N)c2nnc(N3CCOCC3)n2-c2ccccc2)cc1OC	-2.36%	–
O=C(Nc1cccc(Cl)c1N1CCOCC1)c1cccnc1	-21.8%	–
COc1cc(Cl)c(C)cc1NC(=O)CSc1nnc(CN2CCCC2)o1	0%	–
CCCNC(=S)NC1CC2CCCC(C1)N2CC(C)C (stereo not given)	–	20.6 µM (active)
CN(C(=O)c1cccc(NC(=O)Cc2ccc(NC(=O)C3CCCN(C(=O)C4CCCC4)C3)cc2)c1)C1CCC1 (stereo not given)	-19.7% [at 9.22 µM]	–
COc1ccc(-c2nc3cnccn3c2NC(C)(C)CC(C)(C)C)cc1O	4.42%	–
COc1ccc(CCNC(=O)c2ccc(NC(=O)CC3SC(N4CCCCC4)=NC3=O)cc2)cc1OC (stereo not given)	-35%	–
COc1ccc(C(CNC(=O)COc2ccccc2OC)N2CCCCC2)cc1 (stereo not given)	-22.2%	–
O=C(O)c1ccc([N+](=O)[O-])cc1Sc1ccsc1	-2.95%	–
O=C(/C(=C/c1cccc(Cl)c1)c1nc2ccccc2[nH]1)c1ccccc1	–	18.4 µM (active)
COc1ccc(/C=C(\NC(=O)c2ccc(OC)c(OC)c2)C(=O)NCCc2c[nH]c3ccccc23)cc1	-1.59%	–
COc1ccc(CNC(=O)CN2C(=O)c3ccccc3S2(=O)=O)cc1	-3.49%	–
Nc1cccc2c1C(=O)N(Cc1nnc(-c3ccccc3Br)o1)C2=O	–	16.4 µM (active)
Cc1cc(NC(=O)COC(=O)/C=C/c2ccc(C)o2)no1	-11%	–
N#CCCN(C(=O)COC(=O)c1ccc2c(c1)OCCO2)c1ccccc1	-1.2%	–
Cc1ccnc(NC(=O)C2CCN(S(=O)(=O)c3c(C)c(C)cc(C)c3C)CC2)c1	–	16.4 µM (active)

SMILES	re-replication activation	Potency
Cc1ccc(S(=O)(=O)N2CCN(C(=O)COC(=O)CNC(=O)c3ccc(C(C)(C)C)cc3)CC2)c(C)c1	9.49%	–
CC[C@]1(C(=O)OC)[C@H]2C(=O)N(C)C(=O)[C@H]2[C@H]2CN(C)C(=NCc3ccccc3)N21	-0.109%	–
COc1ccc2nc(N3C(=O)C(O)=C(C(=O)c4ccco4)C3c3ccco3)sc2c1 (stereo not given)	-4.84%	–
S=C(NCC1COc2ccccc2O1)Nc1ccc(Br)cc1 (stereo not given)	-8.77%	–
Cc1ccc(C(=O)O)c(NC=O)c1OCc1ccccc1	-4.14%	–
C=CC(=O)Nc1ccc(Nc2ccnc(Nc3ccc(N4CCN(C)CC4)cc3)n2)cc1	5.86%	–
CCn1nc(C(=O)NNS(=O)(=O)c2cc(/C=C/C(=O)O)cc(OC)c2OC)c2ccccc2c1=O	-4.81%	–
CC(=O)c1ccc(Oc2cc(C)nc(-n3nc(C)cc3C)n2)cc1	–	1.84 µM (active)
CCOC(=O)[C@H]1[C@H]2COc3cc(OC)ccc3[C@@H]2N2C(=O)CN(Cc3ccc(Cl)cc3)C(=O)[C@@]12C	-16.4%	–
CCOc1ccc(-c2cc(C(=O)N/N=C/c3ccc(O)cc3)c3ccccc3n2)cc1	–	18.4 µM (active)
Cn1c(CC(=O)NNC(=O)c2ccccc2F)nc2ccccc21	9.79%	–
CCOc1ccc2nc(NCCNC(=O)C(C)(C)C)c(C)cc2c1	0.258%	–
COc1ccccc1C(=O)CSc1cccc[n+]1[O-]	-6.96%	–
O=C(COC(=O)c1ccc(F)cc1)Nc1ccc2c(c1)OCO2	-15.1%	–
Cc1cccn2c(=O)c3cc(C(=O)NCC4CCCO4)c(=N)n(Cc4ccc(F)cc4)c3nc12 (stereo not given)	–	8.2 µM (active)
COc1ccc(C(=O)NCC(=O)N/N=C/c2ccc([N+](=O)[O-])o2)cc1OC	–	11.6 µM (active)
NC(=O)c1c(NC(=O)c2ccccc2)sc2c1CCCC2	-24.5%	–
O=C(CN1C(=O)NC2(CCOc3ccccc32)C1=O)Nc1cccc([N+](=O)[O-])c1 (stereo not given)	-3.66%	–
CC(=O)Nc1ccc(S(=O)(=O)Nc2ccc(N3CCCCC3)cc2)cc1	4.81%	–
CNC[C@@H]1Oc2c(NS(C)(=O)=O)cccc2C(=O)N([C@@H](C)CO)C[C@H]1C	-6.99%	–
O=C(NCCc1ccccc1)c1c[nH]c2ccc(F)cc2c1=O	2.52%	–
CC(=O)/C(=N\Nc1ccc(Cl)cc1Cl)Sc1cccc2cccnc12	–	6.51 µM (active)
COc1ccccc1-c1nc(SC)n[nH]1	3.14%	–
COc1cc2[nH]c(O)c(C=O)c2cc1OC	-6.01%	–
